{
  "source": "PubChem BioAssay AID504834",
  "about": "(National Center for Advancing Translational Sciences (NCATS), 2011)",
  "note": "About 22,000 (6.9%) of roughly 320,000 compounds were called active. Inconclusive results (about 27%) are left out. The full list was thinned out, with actives kept by preference. A number with no mark means an inactive call. The call rests on the fitted dose curve; in most records, active means well fitted inhibition curve with a large enough effect; inconclusive means small, poorly fitted or top-dose-only effect, or another doubt; inactive means no such curve, though single readings can be large or run the other way. On the % scale 0 is the no-effect control and ±100 the full control effect; potency means the concentration at half of the fitted maximal effect.",
  "data": [
    {"test": "Primary qHTS for delayed death inhibitors of the malarial parasite plastid, 96 hour incubation", "conditions": "P. falciparum luciferase reporter growth; series mostly up to 28.7 µM; activity change, negative = inhibition: at the top concentration", "in_short": "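Parasite growth measured via integrated firefly luciferase reporter in P. falciparum. Infected erythrocytes at 2% hematocrit, 0.05% parasitemia final were treated 96 hours at 37 C under 5% CO2, and luminescence was read.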", "units": {"activity change, negative = inhibition": "%"}, "values": [
      {"smiles": "CC(=O)Nc1ccc(Nc2c3ccccc3nc3ccccc23)cc1", "activity change, negative = inhibition": -19},
      {"smiles": "COc1cc2c(C(=O)O)c(C)n(C)c2c2ccccc12", "activity change, negative = inhibition": 11.3},
      {"smiles": "NS(=O)(=O)c1ccc(NC(=S)NC(=O)c2cccc(Br)c2)cc1", "Potency": "13.1 µM (active)"},
      {"smiles": "CCOc1ccc(C(C)=O)cc1COC(=O)CN1C(=O)NC2(CCCC2)C1=O", "Potency": "5.22 µM (active)"},
      {"smiles": "Cc1cc(C)cc(NC(=O)CN2C(=O)c3ccccc3C2=O)c1", "activity change, negative = inhibition": -16.1},
      {"smiles": "COc1cccc(C(C(=O)NC2CCCC2)N(C(=O)c2ccco2)c2cccc(C(C)=O)c2)c1OC", "note": "(stereo not given)", "activity change, negative = inhibition": -24.7},
      {"smiles": "Cc1nc2ccc(S(=O)(=O)NCC(=O)NCCN3CCCCC3C)cc2s1", "note": "(stereo not given)", "activity change, negative = inhibition": -2.45},
      {"smiles": "O=C(Oc1ccc([N+](=O)[O-])cc1)c1ccc(Cl)c(S(=O)(=O)N2CCCCC2)c1", "activity change, negative = inhibition": -10.5},
      {"smiles": "COc1ccc(C2=NS(=O)(=O)N(C)C(C(=O)N3CCCCC3)=C2)cc1", "activity change, negative = inhibition": 2.02},
      {"smiles": "Clc1ccc(C(Cn2ccnc2)OCc2ccsc2Cl)c(Cl)c1", "note": "(stereo not given)", "Potency": "6.75 µM (active)"},
      {"smiles": "COc1ccccc1NC(=O)CN1CCN(S(=O)(=O)c2ccc(Br)cc2)CC1", "activity change, negative = inhibition": 31},
      {"smiles": "CCOC(=O)c1c(-c2ccccc2)csc1NC(=S)NC(=O)c1ccccc1", "activity change, negative = inhibition": 38.7},
      {"smiles": "CCCS(=O)(=O)N1CCC(CCOc2ccccc2)(C(=O)OCC)CC1", "activity change, negative = inhibition": -21.7},
      {"smiles": "COc1cc(OC)c(-n2c(C)cc(C=O)c2C)cc1Cl", "Potency": "13.1 µM (active)"},
      {"smiles": "c1ccc(-c2oc3ncnc(N4CCOCC4)c3c2-c2ccccc2)cc1", "activity change, negative = inhibition": -6.25},
      {"smiles": "O=C(Cc1ccsc1)N1CCN(S(=O)(=O)c2cc(C(F)(F)F)cc(C(F)(F)F)c2)CC1", "activity change, negative = inhibition": -43.5},
      {"smiles": "CCOc1ccc(CNC(=O)CCC(=O)N2CCSc3ccccc32)cc1", "activity change, negative = inhibition": -23.6},
      {"smiles": "COC(=O)c1c(C)oc(C)c1S(=O)(=O)Nc1ccc(C(C)C)cc1", "activity change, negative = inhibition": -25.7},
      {"smiles": "COc1ccc(C(=O)NC(=S)N2CCNC(=O)C2CC(=O)OC(C)C)cc1", "note": "(stereo not given)", "activity change, negative = inhibition": 4.17},
      {"smiles": "Cc1cc(NC(=O)C(C)N2C(=O)c3ccccc3S2(=O)=O)no1", "note": "(stereo not given)", "activity change, negative = inhibition": 50.7},
      {"smiles": "CC1(C(=O)NCCc2c[nH]c3ccccc23)C=CC2(CCCCC2)N1C(=O)c1ccccc1", "note": "(stereo not given)", "Potency": "11.7 µM (active)"},
      {"smiles": "COc1ccc(NS(=O)(=O)c2cccc(C(=O)NCCc3ccc(S(N)(=O)=O)cc3)c2)cc1", "activity change, negative = inhibition": -29.3},
      {"smiles": "Cc1nn(-c2ccccc2)c(=O)c2noc(C)c12", "activity change, negative = inhibition": 24.6},
      {"smiles": "CCCCN1C(=O)c2ccc(C(=O)Nc3ccc(S(=O)(=O)N(C)C)cc3)cc2C1=O", "activity change, negative = inhibition": 22.6},
      {"smiles": "CCOC(=O)C1CCN(c2ncnc3c2c(-c2ccccc2)cn3-c2ccc(C)cc2)CC1", "activity change, negative = inhibition": -13.3},
      {"smiles": "NC(=O)N/N=C\\c1cccs1", "activity change, negative = inhibition": -2.84},
      {"smiles": "Cc1nn(CC(=O)N/N=C/c2ccc(F)cc2)c(C)c1[N+](=O)[O-]", "activity change, negative = inhibition": 37.4},
      {"smiles": "CC(=O)Nc1ccc(NC(=O)CCCNC(=O)c2ccc(Cl)cc2)cc1", "activity change, negative = inhibition": 6.26},
      {"smiles": "C=C(C)Cn1c(N2CCN(CC)CC2)nc2c1c(=O)[nH]c(=O)n2C", "Potency": "2.33 µM (active)"},
      {"smiles": "COc1ccc2c(c1)c1ncn(Cc3ccccn3)c(=O)c1n2C", "activity change, negative = inhibition": -10.8},
      {"smiles": "CCOc1ncccc1C(=O)Nc1ccc(S(=O)(=O)Nc2nc(C)cc(C)n2)cc1", "activity change, negative = inhibition": 24.2},
      {"smiles": "CCN(CC)CCCN=C(N)N", "activity change, negative = inhibition": 45.7},
      {"smiles": "COc1cccc(-c2nc(CS(=O)CC(=O)NCc3ccc(F)cc3)c(C)o2)c1", "note": "(stereo not given)", "activity change, negative = inhibition": -21.6},
      {"smiles": "O=S(=O)(Nc1n[nH]c(C(F)(F)F)n1)c1ccccc1", "activity change, negative = inhibition": 28.7},
      {"smiles": "CC1CCN(C(=S)NC(=O)c2ccccc2Br)CC1", "activity change, negative = inhibition": -26.7},
      {"smiles": "CN1C(=O)[C@H]2[C@@H](C3CC3)N3C(=O)CN(Cc4ccccc4)C(=O)[C@@]3(C)[C@H]2C1=O", "activity change, negative = inhibition": 2.3},
      {"smiles": "Cc1ccc(NC(=O)CCN2C(=O)c3ccccc3C2=O)cc1C", "activity change, negative = inhibition": 89.9},
      {"smiles": "Cc1ccc2occ(/C=N/NC(=O)c3ccccc3C)c(=O)c2c1", "Potency": "11.7 µM (active)"},
      {"smiles": "O=C1c2ccccc2C(Nc2ccc3c(c2)OCCO3)N1Cc1ccco1", "note": "(stereo not given)", "Potency": "4.65 µM (active)"},
      {"smiles": "N=c1c2c3c(sc2ncn1N)CCCCC3", "Potency": "3.7 µM (active)"},
      {"smiles": "COc1ccc(N(C(=O)CNC(=O)c2ccco2)C(C(=O)NCC2CCCO2)c2ccccc2)cc1Cl", "note": "(stereo not given)", "activity change, negative = inhibition": 8.89},
      {"smiles": "CCOC(=O)c1c(CC(C)C)csc1/N=C/C1=C(O)CCCC1=O", "activity change, negative = inhibition": 65.1},
      {"smiles": "COc1ccc(N2C(=O)C3CCCN3C2c2cc(OC)c(OC)cc2OC)cc1", "note": "(stereo not given)", "activity change, negative = inhibition": 45.6},
      {"smiles": "COC(=O)c1ccccc1NC(=O)CSc1nc2c(c(=O)[nH]1)CCC2", "activity change, negative = inhibition": 60.5},
      {"smiles": "O=C(COC(=O)/C=C/c1cn(-c2ccccc2)nc1-c1cccnc1)Nc1ccc(Cl)cc1Cl", "activity change, negative = inhibition": -12.5},
      {"smiles": "C=CCNC(=S)NNC(=O)c1ccc(Br)o1", "activity change, negative = inhibition": 22.2},
      {"smiles": "O=C(NNc1ccccc1Cl)C(O)(c1cccc(C(F)(F)F)c1)c1cccc(C(F)(F)F)c1", "Potency": "2.62 µM (active)"},
      {"smiles": "Cc1ccc(/C=N/NC(=O)CN2CCN(Cc3ccccc3)CC2)s1", "activity change, negative = inhibition": 24.6},
      {"smiles": "O=C(O)c1cccc(N=NN2CCCCCC2)c1", "activity change, negative = inhibition": 49.7},
      {"smiles": "CCN(Cc1ccccc1)S(=O)(=O)c1cc2c3c(c1)CCN3C(=O)CC2", "activity change, negative = inhibition": -27.2}
    ]}
  ]
}
